# In PubChem BioAssay (NCI):
# Compounds without any hit were thinned out: in the full panel of roughly 83,000, 20% have a hit.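 Single-concentration screen, 48 h exposure, 96-well plates. Endpoint: percent growth. Below 10 = active.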 A number with no mark means an inactive call. Activity calls are given as the source filed them.
# System: HS 578T breast
# Assay: NCI-60 one-dose screen, 48 h (100 = growth as untreated, 0 = no growth, -100 = all killed)
# Conditions: 10 µM unless noted
row,SMILES,growth
1,Cn1c(=O)c2[nH]c(SC/C(=N/O)c3ccc(Br)cc3)nc2n(C)c1=O,31.8%
2,Cc1c2ncccc2nc2[nH]c3ccc(OCCN(C)C)cc3c12,47.9%
3,COc1ccc(-c2cc(C(=O)N3N=C(c4ccc(N)cc4)CC3c3ccc(Cl)cc3)c3ccccc3n2)cc1 (stereo not drawn),16.4%
4,Cc1oc(-c2ccc(Cl)cc2)nc1C1=NN(C(=O)c2ccncc2)C(c2ccccc2)C1 (stereo not drawn),87.4%
5,Nc1cc(C(=O)O)cc(-n2c(O)c(C=C3N=c4ccccc4=N3)sc2=S)c1,103%
6,Nc1ncnc2c1N=C(c1ccc(F)cc1)CC(c1cccc(Nc3ccnc4cc(Cl)ccc34)c1)N2 (stereo not drawn),68.3%
7,CCNC(=O)N1CCc2c(Br)c3c(c(OC)c2C1Cc1ccc(OC)cc1)OCO3 (stereo not drawn),16.9%
8,Nc1nc2ccccc2c2c(=O)c3cc(Cl)ccc3sc12,100%
9,Cc1ccc(S(=O)(=O)c2nc(-c3ccccc3)oc2SCC(N)=O)cc1,101%
10,CCCN(CCSSCCNc1nc(N(C)O)nc(N(C)O)n1)c1nc(N(C)O)nc(N(C)O)n1,131%
11,COc1cc(C=C2C(=O)NC(=S)NC2=O)cc(CN2CCCC2)c1O,106%
12,Cc1cc(C)c2c(c1)N(C)c1ncnc(-n3c(C)nc4cc(C)ccc43)c1CC2C (stereo not drawn),40.9%
13,COC1/C=C/OC2(C)Oc3c(C)c(O)c4c(O)c(c(/C=N/N(c5ccccc5)c5ccccc5)c(O)c4c3C2=O)NC(=O)C(C)=C/C=C/C(C)C(O)C(C)C(O)C(C)C(OC(C)=O)C1C (stereo not drawn),62.2%
14,CN(C)Cc1cc(C(C)(C)C)cc(Br)c1O,30.7%
15,COC(=O)c1ccc2c(c1)c1c(C)c3cnccc3c(C)c1n2C,-15% (active)
16,CN(C)CCCn1c2c(c3cnccc3c1=O)C(=O)c1ccccc1-2,20.3%
17,O=C(NNc1nc2cc(F)ccc2n2c(CN3CCOCC3)ccc12)c1ccccc1,57.9%
18,CCOC(=O)C/C(=N\Nc1cc(=O)[nH]c2ccc(OC)cc12)C(=O)OCC,91.8%
19,COc1ccc(/C=C(/C(=O)N2CCNCC2)c2cc(OC)c(OC)c(OC)c2)cc1O,26.7%
20,COC(=O)[C@]1(C)CCC[C@]2(C)[C@H]3C[C@@H]4[C@H]5[C@@H]6CC/C(=N\OCC/C(N)=N/O)[C@H]5[C@@]3(CC[C@H]21)CC4(C(C)C)O6,66.3%

row,SMILES,growth
1,CC/C(=C(\c1ccc(Cl)cc1)c1ccc(OCCN2CCCCC2)cc1)c1ccc(O)cc1,46.5%
2,CCN(CC)CCOc1ccc(/C(=C(\C)Cc2ccc(OC)cc2)c2ccc(OC(=O)NCc3ccccc3)cc2)cc1,63.2%
3,O=[N+]([O-])c1c(O)c(Cl)cc(Cl)c1Cl,117%
4,C=CC(=O)Nc1cccc(Oc2nccc(Nc3nnc(-c4ccc(Br)cc4)s3)n2)c1,93.4%
5,O=S(=O)(Nc1ccc2ccccc2c1)c1ccc(-c2cnc(C3CC3)o2)cc1,13.4%
6,CCCCCc1ccc(S(=O)(=O)Nc2ccc3nc(N)oc3c2)cc1,73.9%
7,C=CCN=c1sc(-c2ccc3ccccc3c2)cn1NC(=O)c1cc2ccc1CCc1ccc(cc1)CC2,58.7%
8,c1cc(OCCN2CCCCCC2)ccc1CNc1ccc2nc(CCC3CCCCC3)[nH]c2c1,65.2%
9,CC1=C2CC/C(C)=C/CC[C@]3(C)O[C@H]3CC/C(C)=C/[C@H]2OC1,108%
10,COc1ccc(C(O)c2cc3c(N)c(C(=O)Nc4cccc5ccccc45)sc3nc2C)cc1 (stereo not drawn),-9.07% (active)
11,CCOc1ncc([N+](=O)[O-])c(OCC)n1,121%
12,COc1ccc(C2[C@@H](Cl)C(=O)N2c2cc(OC)c(OC)c(OC)c2)cc1Cl (stereo partly drawn),31%
13,CS(=O)(=O)c1ccc(-c2nc3ccccc3n2CC(=O)N/N=C/c2ccccc2)cc1,102%
14,CN1CCN(c2ccc(NC3=CC(=O)c4ncncc4C3=O)cc2)CC1,-19.6% (active)
15,Cn1c(=O)[nH]c(=O)c2nc3c(nc21)-c1ccccc1C3=O,104%
16,COc1ccc(-c2cc(C(=O)N3N=C(c4ccc(N)cc4)CC3c3ccc(Cl)cc3)c3cc(OC)ccc3n2)cc1 (stereo not drawn),87.3%
17,O=c1cc(CP(=O)(O)O)c2cc(O)c(-c3ccccc3)cc2o1,101%
18,O=C1c2cccnc2C(=O)c2c1c(C(=O)OCCc1ccccn1)c1ccccn21,-28.6% (active)
19,Cc1cc(C(=O)CCCC(=O)c2cc(C)c(O)c(C)c2)cc(C)c1O,98.8%

# System: NCI/ADR-RES ovarian
# Assay: as above
# Conditions: 10 µM unless noted
row,SMILES,growth
1,Cn1c(=O)c2[nH]c(SC/C(=N/O)c3ccc(Br)cc3)nc2n(C)c1=O,37.1%
2,Cc1c2ncccc2nc2[nH]c3ccc(OCCN(C)C)cc3c12,24.8%
3,COc1ccc(-c2cc(C(=O)N3N=C(c4ccc(N)cc4)CC3c3ccc(Cl)cc3)c3ccccc3n2)cc1 (stereo not drawn),25.5%
4,Cc1oc(-c2ccc(Cl)cc2)nc1C1=NN(C(=O)c2ccncc2)C(c2ccccc2)C1 (stereo not drawn),94%
5,Nc1cc(C(=O)O)cc(-n2c(O)c(C=C3N=c4ccccc4=N3)sc2=S)c1,103%
6,Nc1ncnc2c1N=C(c1ccc(F)cc1)CC(c1cccc(Nc3ccnc4cc(Cl)ccc34)c1)N2 (stereo not drawn),78.2%
7,CCNC(=O)N1CCc2c(Br)c3c(c(OC)c2C1Cc1ccc(OC)cc1)OCO3 (stereo not drawn),4.18% (active)
8,Nc1nc2ccccc2c2c(=O)c3cc(Cl)ccc3sc12,108%
9,Cc1ccc(S(=O)(=O)c2nc(-c3ccccc3)oc2SCC(N)=O)cc1,99.5%
10,CCCN(CCSSCCNc1nc(N(C)O)nc(N(C)O)n1)c1nc(N(C)O)nc(N(C)O)n1,85.1%
11,COc1cc(C=C2C(=O)NC(=S)NC2=O)cc(CN2CCCC2)c1O,108%
12,Cc1cc(C)c2c(c1)N(C)c1ncnc(-n3c(C)nc4cc(C)ccc43)c1CC2C (stereo not drawn),7.15% (active)
13,COC1/C=C/OC2(C)Oc3c(C)c(O)c4c(O)c(c(/C=N/N(c5ccccc5)c5ccccc5)c(O)c4c3C2=O)NC(=O)C(C)=C/C=C/C(C)C(O)C(C)C(O)C(C)C(OC(C)=O)C1C (stereo not drawn),91.9%
14,CN(C)Cc1cc(C(C)(C)C)cc(Br)c1O,106%
15,COC(=O)c1ccc2c(c1)c1c(C)c3cnccc3c(C)c1n2C,-25% (active)
16,CN(C)CCCn1c2c(c3cnccc3c1=O)C(=O)c1ccccc1-2,-17.7% (active)
17,O=C(NNc1nc2cc(F)ccc2n2c(CN3CCOCC3)ccc12)c1ccccc1,5.25% (active)
18,CCOC(=O)C/C(=N\Nc1cc(=O)[nH]c2ccc(OC)cc12)C(=O)OCC,103%
19,COc1ccc(/C=C(/C(=O)N2CCNCC2)c2cc(OC)c(OC)c(OC)c2)cc1O,105%
20,COC(=O)[C@]1(C)CCC[C@]2(C)[C@H]3C[C@@H]4[C@H]5[C@@H]6CC/C(=N\OCC/C(N)=N/O)[C@H]5[C@@]3(CC[C@H]21)CC4(C(C)C)O6,32.1%

row,SMILES,growth
1,CC/C(=C(\c1ccc(Cl)cc1)c1ccc(OCCN2CCCCC2)cc1)c1ccc(O)cc1,53.3%
2,CCN(CC)CCOc1ccc(/C(=C(\C)Cc2ccc(OC)cc2)c2ccc(OC(=O)NCc3ccccc3)cc2)cc1,78.7%
3,O=[N+]([O-])c1c(O)c(Cl)cc(Cl)c1Cl,95.6%
4,C=CC(=O)Nc1cccc(Oc2nccc(Nc3nnc(-c4ccc(Br)cc4)s3)n2)c1,99.8%
5,O=S(=O)(Nc1ccc2ccccc2c1)c1ccc(-c2cnc(C3CC3)o2)cc1,9.69% (active)
6,CCCCCc1ccc(S(=O)(=O)Nc2ccc3nc(N)oc3c2)cc1,53%
7,C=CCN=c1sc(-c2ccc3ccccc3c2)cn1NC(=O)c1cc2ccc1CCc1ccc(cc1)CC2,67.2%
8,c1cc(OCCN2CCCCCC2)ccc1CNc1ccc2nc(CCC3CCCCC3)[nH]c2c1,66.9%
9,CC1=C2CC/C(C)=C/CC[C@]3(C)O[C@H]3CC/C(C)=C/[C@H]2OC1,87.7%
10,COc1ccc(C(O)c2cc3c(N)c(C(=O)Nc4cccc5ccccc45)sc3nc2C)cc1 (stereo not drawn),4.32% (active)
11,CCOc1ncc([N+](=O)[O-])c(OCC)n1,99.5%
12,COc1ccc(C2[C@@H](Cl)C(=O)N2c2cc(OC)c(OC)c(OC)c2)cc1Cl (stereo partly drawn),18%
13,CS(=O)(=O)c1ccc(-c2nc3ccccc3n2CC(=O)N/N=C/c2ccccc2)cc1,105%
14,CN1CCN(c2ccc(NC3=CC(=O)c4ncncc4C3=O)cc2)CC1,-20.4% (active)
15,Cn1c(=O)[nH]c(=O)c2nc3c(nc21)-c1ccccc1C3=O,95.2%
16,COc1ccc(-c2cc(C(=O)N3N=C(c4ccc(N)cc4)CC3c3ccc(Cl)cc3)c3cc(OC)ccc3n2)cc1 (stereo not drawn),14.8%
17,O=c1cc(CP(=O)(O)O)c2cc(O)c(-c3ccccc3)cc2o1,102%
18,O=C1c2cccnc2C(=O)c2c1c(C(=O)OCCc1ccccn1)c1ccccn21,-26.4% (active)
19,Cc1cc(C(=O)CCCC(=O)c2cc(C)c(O)c(C)c2)cc(C)c1O,98%
